Hits are enriched below; roughly 21% of the tested compounds scored in any of these assays.
Shiga toxin inh = Shiga toxin inhibition; Vero cells, Shiga toxin protein synthesis inhibition reporter; inhibition, % at 38.7 µM; hit rate 9.2% among 290,000; AID 2315; in the data active = inhibition mostly above about 28%, no sharp cut-off; inactive = mostly below about 43%; note: 0% is about no effect
NS1 inh = inhibitors of influenza NS1 protein function; Potency, µM (top dose mostly 46.1 µM), without a hit: at the highest dose activity, positive = more growth; hit rate 0.4% among 270,000; AID 2326; calls by dose curve; note: potency is the fitted concentration of half-maximal effect; actives are rising curves; nearly all actives have a fitted effect of over 50% in size
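A cell-based growth assay was used: compounds that relieve NS1-induced slow growth of budding yeast raise OD600. Assay medium was yeast nitrogen base with ammonium sulphate and -URA supplement, pH 6.0, with 2% galactose.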
Pf growth 96h = P. falciparum growth inhibition at 96 hours. hit rate 6.9% among 320,000. P. falciparum luciferase reporter growth, 96 h. AID 504834. Potency, µM (doses to about 28.7 µM), for the others: top-dose activity change, negative = inhibition, most hits filed as inhibitors; note: potency is the fitted concentration of half-maximal effect; % is set by controls: 0 for no effect and ±100 for the full control effect
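Erythrocytes infected with luciferase-expressing P. falciparum were dispensed at 2% hematocrit and 0.05% parasitemia (final), then incubated with compounds 96 hours at 37 C in 5% CO2. Luminescence after detection reagent addition reported growth.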
Pf growth 48h = inhibits P. falciparum growth in the first generation, 48 h. Potency, µM (top dose mostly 28.7 µM), for the others: top-dose activity change, negative = inhibition, most hits filed as inhibitors. hit rate 5.9% among 310,000. P. falciparum luciferase growth in erythrocytes, 48 h; note: potency is the fitted concentration of half-maximal effect; % is set by controls: 0 for no effect and ±100 for the full control effect
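Cell-based growth assay: transgenic P. falciparum expressing firefly luciferase, cultured in red cells within RPMI 1640 containing 0.5% w/v Albumax, 24 mM bicarbonate and gentamycin. A drop in luciferase activity indicates inhibition.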
Cycloheximide cs = counter-screen hit for Shiga toxin inhibitors, cycloheximide | hit rate 12% among 300,000 | cell reporter, cycloheximide protein synthesis inhibition counterscreen | max response, %; in the data active = max response mostly above about 13%, no sharp cut-off; inactive = mostly below about 14%; note: read at 38.3 µM for the half of the compounds with a filed dose; 0% is about no effect
* = called active by the depositor. Unless noted, calls come from the whole dose curve; as a rule, active = well fitted inhibition curve with a large enough effect; inconclusive = small, poorly fitted or top-dose-only effect, or another doubt; inactive = no such curve, though single readings can be large or run the other way.

Results for C=CCN(C(=O)c1csnn1)C(C(=O)NC(C)(C)C)c1ccncc1 (stereo unspecified) ?
Shiga toxin inh: 29.0; NS1 inh: -0.8%; Pf growth 96h: 12.7%; Pf growth 48h: 9.8%; Cycloheximide cs: -0.4

Results for O=C1CCC(C(=O)N2CCCC(N3CCN(c4cccc(C(F)(F)F)c4)CC3)C2)=NN1 (stereo unspecified) ?
Shiga toxin inh: 4.8; NS1 inh: -6.7%; Pf growth 96h: 32.4%; Pf growth 48h: -1.8%; Cycloheximide cs: -1.4

Results for CCn1cc(SCC(=O)N2CCc3ccccc32)c2ccccc21 ?
Shiga toxin inh: 53.9*; NS1 inh: -0.6%; Pf growth 96h: 0.0%; Pf growth 48h: -14.6%; Cycloheximide cs: 26.9*

How did CC(=O)c1cccc(NC(=O)C(C)OC(=O)CN2C(=O)NC(C)(C)C2=O)c1 (stereo unspecified) do in these assays?
Pf growth 96h: -14.0%; Pf growth 48h: 5.8%

Results for O=C(NCc1cccnc1)C1CC(=O)N(CCc2ccccc2)C1 (stereo unspecified) ?
Shiga toxin inh: -17.1; NS1 inh: 11.4%; Pf growth 96h: -43.2%; Cycloheximide cs: 4.5

What do the screens show for `CCCCn1c2c(c(=N)c3ccccc31)CCC2`?
Shiga toxin inh: 17.8; NS1 inh: -8.4%; Pf growth 96h: inconclusive; Pf growth 48h: 0.415µM*; Cycloheximide cs: -0.5

How did Cc1ccc(Cl)cc1NC(=O)COc1ccccc1 do in these assays?
Shiga toxin inh: 30.4; NS1 inh: -2.0%; Pf growth 96h: 22.4%; Pf growth 48h: 15.9%; Cycloheximide cs: 15.6*

How did COc1cccc(N2CCN(C(=O)CN(C)S(=O)(=O)c3ccc4c(c3)CCC(=O)N4)CC2)c1 do in these assays?
Shiga toxin inh: 44.9; NS1 inh: -9.1%; Pf growth 96h: inconclusive; Cycloheximide cs: -0.7

What do the screens show for `CCNc1oc(-c2cccc3ccccc23)nc1C#N`?
Shiga toxin inh: 58.3*; NS1 inh: -0.6%; Pf growth 96h: -6.7%; Pf growth 48h: 46.1%; Cycloheximide cs: 27.5

Results for Cc1csc2ncc(C(=O)NCCc3ccccc3)c(=O)n12 ?
Shiga toxin inh: 47.7*; NS1 inh: -3.1%; Pf growth 96h: 116.5%; Pf growth 48h: 121.8%; Cycloheximide cs: 45.3*

How did CC(C)CCNC(=O)C12CN(Cc3ccccc3)CC1C(c1ccc([N+](=O)[O-])cc1)=NO2 (stereo unspecified) do in these assays?
Shiga toxin inh: -3.2; NS1 inh: 4.0%; Pf growth 96h: inconclusive; Pf growth 48h: inconclusive; Cycloheximide cs: 3.7

How did C/C(COc1ccccc1)=N\NC(=O)c1nnn(-c2nonc2N)c1CSc1ccccc1 do in these assays?
Shiga toxin inh: -3.8; NS1 inh: 16.4%; Pf growth 96h: 1.6%; Pf growth 48h: 12.1%; Cycloheximide cs: -1.7

Results for COc1ccc(NC(=O)Cn2c(=O)n(CC(=O)NCc3ccco3)c(=O)c3ccccc32)cc1OC ?
Shiga toxin inh: 19.4; NS1 inh: -3.3%; Pf growth 96h: 36.0%; Pf growth 48h: inconclusive; Cycloheximide cs: -0.7

Results for Cn1nccc1C(=O)N1CCN(c2cccc(C(F)(F)F)c2)CC1 ?
Shiga toxin inh: 11.1; NS1 inh: 4.8%; Pf growth 96h: 24.5%; Pf growth 48h: 0.5%; Cycloheximide cs: 4.4

What do the screens show for `COCC(C)n1c(SCc2ccc(OC)c(F)c2)nc2ccccc2c1=O` (stereo unspecified)?
Shiga toxin inh: 5.3; Pf growth 96h: inconclusive; Pf growth 48h: inconclusive; Cycloheximide cs: 7.1

What do the screens show for `CC1CCCN(C(=O)CSc2cnc3ccccc3n2)C1` (stereo unspecified)?
Shiga toxin inh: 111.1*; NS1 inh: -13.1%; Pf growth 96h: 101.5%; Cycloheximide cs: 58.2*

Results for CCc1ccc(NC(=O)c2ccc(-n3cncn3)c([N+](=O)[O-])c2)cc1 ?
Pf growth 96h: inconclusive; Pf growth 48h: 11.7µM*

What do the screens show for `O=[N+]([O-])c1ccc(N2CCN(c3ccc([N+](=O)[O-])cc3CO)CC2)c(CO)c1`?
Shiga toxin inh: 2.6; NS1 inh: -1.0%; Pf growth 96h: inconclusive; Pf growth 48h: inconclusive; Cycloheximide cs: -3.2

What do the screens show for `CCOC(=O)C(=CN=C(N)Nc1nc2ccccc2o1)C(=O)OCC`?
Shiga toxin inh: 31.4*; NS1 inh: 3.7%; Pf growth 96h: 10.4µM*; Pf growth 48h: -6.7%; Cycloheximide cs: 13.5*

What do the screens show for `Cc1cc(C(=O)NNC(=O)Nc2ccccc2)no1`?
Shiga toxin inh: 1.2; NS1 inh: 0.1%; Pf growth 96h: 13.0%; Pf growth 48h: 3.4%; Cycloheximide cs: -0.9

Results for O=C(CSc1nnnn1-c1ccccc1)NC(=O)Nc1ccc2c(c1)OCCO2 ?
Shiga toxin inh: 76.0*; NS1 inh: 1.1%; Pf growth 96h: 119.3%; Pf growth 48h: 158.1%; Cycloheximide cs: 56.1*

What do the screens show for `Cc1c(Cn2ccnc2)c2ccccc2n1CCC(=O)O`?
Pf growth 96h: inconclusive; Pf growth 48h: -10.9%

How did Cc1ccc2[nH]c(=O)c(CN(Cc3ccco3)C(=O)c3cccs3)cc2c1 do in these assays?
Shiga toxin inh: -0.7; NS1 inh: 0.2%; Pf growth 96h: -6.7%; Pf growth 48h: -13.5%; Cycloheximide cs: -0.8

What do the screens show for `COc1cc(-c2nc3c4ccccc4nc(=S)n3[nH]2)cc(OC)c1OC`?
Shiga toxin inh: -3.0; NS1 inh: 3.9%; Pf growth 96h: -5.0%; Pf growth 48h: inconclusive; Cycloheximide cs: 2.0

Results for Cc1ccc(NC(=O)c2scc3c2CCCC3)cc1 ?
Shiga toxin inh: 73.5*; NS1 inh: -34.3%; Pf growth 96h: inconclusive; Pf growth 48h: 376.0%; Cycloheximide cs: 54.0*

What do the screens show for `CC1=CC(=O)O[C@@H]1[C@@]1(C)C[C@H]2OC(=O)C[C@H]3[C@@H](C)C(=O)C(O)=C1[C@@]23CO`?
Pf growth 96h: 14.7µM*; Pf growth 48h: 13.1µM*

Results for CCn1nc(C)c(NC(=O)CC23CC4CC(CC(C4)C2)C3)c1C ?
Shiga toxin inh: inactive; NS1 inh: -10.0%; Pf growth 96h: 8.28µM*; Pf growth 48h: -13.9%; Cycloheximide cs: 1.2

Results for Nc1cc(C(F)(F)F)ccc1NCCc1ccccn1 ?
Shiga toxin inh: 35.0; NS1 inh: 9.4%; Pf growth 96h: inconclusive; Cycloheximide cs: 12.1

What do the screens show for `O=C(O)CSc1nnc(-c2ccncc2)n1C1CCCCC1`?
Shiga toxin inh: -8.7; NS1 inh: -3.9%; Pf growth 96h: inconclusive; Pf growth 48h: 2.2%; Cycloheximide cs: -4.9
